Inconclusive results are not listed. Activity calls are given as the source filed them. Unless noted, the rule behind the calls is not given here.

The nature of assay [1]: rapamycin-like changes in RPL19A-GFP expression – cell-based, S. cerevisiae, multiplex flow cytometry, primary screen (AID 1862; in the data active = percent of DMSO control GFP below about 86%;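 note: lower values mimic rapamycin by blocking the RPL19A rise seen in DMSO cells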). Conditions: S. cerevisiae RPL19A-GFP strain, flow cytometry fluorescence, 3 h; at 10 µM; stronger effect = lower value. (In general: In flow cytometry, cells or beads pass a laser one at a time.)
Assay [2] is described as follows: TOR pathway GLN3 branch reporter MEP2-GFP changes – S. cerevisiae, multiplex flow cytometry, primary screen (AID 1867;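 active = GFP response, as percent of the DMSO control, above the screen-wide mean plus 3 SD, about 139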;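 note: median GFP channel fluorescence of barcode-gated MEP2-GFP cells measured by flow cytometry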). Conditions: S. cerevisiae MEP2-GFP strain, 3 h, at 10 µM, stronger effect = higher value.
A short description of assay [3]: TOR pathway RTG branch CIT2 reporter changes – S. cerevisiae, GFP fusion, multiplex flow cytometry, primary screen (AID 1870;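 active = percent response above a set limit, the screen-wide mean plus 3 SD, cut at about 130% in these data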;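 note: barcoded CIT2-GFP strain pooled with four other GFP strains with rapamycin as positive control; median GFP fluorescence per well over plate mean of DMSO wells so 100% = DMSO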). The settings on record: S. cerevisiae CIT2-GFP expression, 3 h, at 10 µM, stronger effect = higher value.
Assay [4] in a line: TOR pathway LAP4-GFP level changes – S. cerevisiae, multiplex flow cytometry, primary screen (AID 1873;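 active = GFP signal, as percent of the solvent control, above the screen mean plus 3 SD, about 149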). Conditions: S. cerevisiae LAP4-GFP expression, 3 h, at 10 µM, stronger effect = higher value.
Assay [5] is described as follows: yeast AGP1-GFP level changes, GLN3 branch – cell-based, multiplex flow cytometry, S. cerevisiae, primary screen (AID 1887;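 active = GFP signal above the screen-wide mean plus 3 SD, that is over about 124.5% of the solvent control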;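 note: AGP1-GFP fusion strain of S. cerevisiae within a five-strain barcoded multiplex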). The settings on record: 3 h, at 10 µM, stronger effect = higher value.
Assay [6] can be described thus: reduced mouse 2C T cell binding to pMHC/ICAM-1 vesicles – MLPCN validation set, flow cytometry, LFA-1/ICAM-1 modulator project, pilot screen (AID 2523;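 active = response below a set limit, under 55% cells CD8-positive and vesicle-bound, and CD8 cells' 90th-percentile brightness under 279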;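 for vesicle binding response: mean PE anti-B7-1 fluorescence of CD8+ cells relative to row control; 100% = QL9-loaded vesicles with DMSO vehicle in the same plate row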). Conditions: 2C mouse CD8+ T cells, at 7 µM, stronger effect = lower value; double positive events: measured here: CD8+/vesicle+ event percentage.
The target of assay [7] is Integrin beta-1 (Homo sapiens) + Integrin alpha-4 (Homo sapiens) (UniProt P13612+P05556). Briefly: alpha4beta1 integrin LIBS antibody binding reduction – U937 cells, HUTS-21 mAb, flow cytometry, validation set, VLA-4 allosteric modulator project, pilot screen (AID 2674;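 active = inhibition above 50%, about 3 SD of the validation set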;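 note: antibody binding induced by the VLA-4 ligand LDV present at three times its Kd; 0% = LDV ligand with antibody and no compound and 100% = antibody without LDV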). The settings on record: HUTS-21 LIBS mAb binding, at 6.7 µM, stronger effect = higher value.
Assay [8] in a line: calorie-restriction mimetic ROS inhibitors, yeast – validation compound set, pilot screen (AID 2706;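 active = superoxide response below 65% of plate, a cut near 3 SD across the whole screen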;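 note: yeast exposed to compound for one week at 30 degrees C before staining; 100% = mean of all compound wells on the same plate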). Conditions: S. cerevisiae aging, superoxide DHE fluorescence; at 10 µM; stronger effect = lower value.
The target in assay [9] is Beta-adrenergic receptor kinase 1 (Homo sapiens) (UniProt P25098). Put plainly: GRK2 binders displacing RNA aptamer, biochemical, validation, human GRK2, bead flow cytometry (AID 488806;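 active = aptamer binding inhibition above 30%, about 3 SD of noise from non-fluorescent compounds; inactive = inhibition at or below 30%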). Conditions: bead-bound GRK2, FAM-aptamer displacement, at 10 µM, stronger effect = higher value.
Sequence of Beta-adrenergic receptor kinase 1 (Homo sapiens) (P25098 whole entry, looked up): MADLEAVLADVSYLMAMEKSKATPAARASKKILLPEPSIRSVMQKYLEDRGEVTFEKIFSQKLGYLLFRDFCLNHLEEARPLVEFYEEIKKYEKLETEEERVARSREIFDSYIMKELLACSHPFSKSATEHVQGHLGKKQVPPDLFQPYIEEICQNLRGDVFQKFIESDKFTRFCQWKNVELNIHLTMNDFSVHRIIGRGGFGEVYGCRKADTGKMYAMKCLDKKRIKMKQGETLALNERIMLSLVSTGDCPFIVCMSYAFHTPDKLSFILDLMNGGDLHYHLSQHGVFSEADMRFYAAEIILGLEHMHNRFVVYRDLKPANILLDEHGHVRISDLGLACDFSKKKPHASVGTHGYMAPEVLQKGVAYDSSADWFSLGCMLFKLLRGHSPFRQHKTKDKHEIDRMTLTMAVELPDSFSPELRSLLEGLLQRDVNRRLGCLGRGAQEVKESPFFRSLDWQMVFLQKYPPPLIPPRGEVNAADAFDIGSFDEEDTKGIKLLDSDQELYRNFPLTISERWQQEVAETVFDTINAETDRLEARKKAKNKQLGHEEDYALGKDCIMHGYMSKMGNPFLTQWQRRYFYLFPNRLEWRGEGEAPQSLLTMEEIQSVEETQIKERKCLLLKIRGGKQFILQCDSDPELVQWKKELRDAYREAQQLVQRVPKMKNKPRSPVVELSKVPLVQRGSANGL
The target in assay [10] is Beta-2 adrenergic receptor (Homo sapiens) (UniProt P07550). Put plainly: agonist-induced loss of surface beta2AR – cell-based, FAP fluorogen, flow cytometry, validation set, pilot screen (AID 504459;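 active = percent response above 42, roughly 3 SD of non-fluorescent test compounds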;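 note: agonist-driven loss of surface beta2AR via internalization measured by FAP dye flow cytometry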). The settings on record: Am2.2-beta2AR cells, at 10 µM, stronger effect = higher value.
Sequence of Beta-2 adrenergic receptor (Homo sapiens) (P07550 whole entry, looked up): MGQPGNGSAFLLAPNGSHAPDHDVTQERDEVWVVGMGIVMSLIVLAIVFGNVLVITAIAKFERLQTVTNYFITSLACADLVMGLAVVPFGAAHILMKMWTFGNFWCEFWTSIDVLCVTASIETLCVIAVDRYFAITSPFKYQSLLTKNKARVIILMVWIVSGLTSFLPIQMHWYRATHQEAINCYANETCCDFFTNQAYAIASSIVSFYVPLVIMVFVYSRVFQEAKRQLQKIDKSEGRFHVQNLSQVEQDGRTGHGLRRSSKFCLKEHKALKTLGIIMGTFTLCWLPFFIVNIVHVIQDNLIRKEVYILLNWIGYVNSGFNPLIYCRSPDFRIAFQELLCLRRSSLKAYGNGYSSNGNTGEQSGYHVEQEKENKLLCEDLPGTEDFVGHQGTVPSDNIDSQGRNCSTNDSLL
Assay [11] concerns the target AP-2 complex subunit beta (Homo sapiens) (UniProt P63010). Briefly: beta-arrestin/AP2 interaction blockers – biochemical, validation set, GST-AP2 beads, flow cytometry, pilot screen (AID 504541;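 active = inhibition above 54%, about 3 SD of non-fluorescent compounds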;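 note: AP2 carries R879A mutation and is captured from E. coli lysate; bead-bound FITC arrestin peptide fluorescence measuring arrestin peptide binding to AP2; 0% = DMSO wells and 100% = excess unlabeled arrestin peptide control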). Conditions: FITC arrestin peptide, at 10 µM, stronger effect = higher value.
The nature of assay [12]: cytosolic pH regulators acting via V-ATPase – S. cerevisiae, pHLuorin, HTS validation (AID 504600; in the data active = response above about 15%;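 note: plate controls were DMSO for no effect and reference compound for full effect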). The settings on record: V-ATPase proton transport, at 10 µM, stronger effect = higher value.
In assay [13] the test system is anti-desmoglein-3 scFv antibody binding to human DSG3. Briefly: blockers of pathogenic pemphigus antibody–desmoglein-3 binding – biochemical, validation compound set, bead-based, flow cytometry, pilot screen (AID 588368;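 active = binding below the plate cutoff, the plate median minus 3 SD, with a reading above zero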;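 note: signal is the median channel fluorescence of bead-bound GFP antibody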). Conditions: Protein G beads, DSG3-Fc, scFv-GFP binding, at 10 µM, stronger effect = lower value.
In assay [14] the test system is Botulinum neurotoxin type F light chain protease (Clostridium botulinum). Briefly: Clostridium botulinum type F light chain protease inhibitors, microsphere substrate cleavage, validation (AID 588459). Conditions: multiplex microsphere protease substrate cleavage assay, flow cytometry; at 10 µM; stronger effect = higher value.
Assay [15] concerns the target Botulinum neurotoxin type A (Clostridium botulinum) (UniProt P0DPI0). Briefly: BoNT/A light chain protease inhibitors, biochemical, multiplex microsphere flow cytometry, validation set (AID 588460). Conditions: at 10 µM, stronger effect = higher value.
The target in assay [16] is Lethal factor (Bacillus anthracis) (UniProt P15917). Put plainly: Bacillus anthracis lethal factor inhibition, microsphere flow cytometry protease assay, validation at 10 µM (AID 588461). The settings on record: multiplex microsphere protease cleavage assay, stronger effect = higher value.
Sequence of Lethal factor (Bacillus anthracis) (P15917 whole entry, looked up): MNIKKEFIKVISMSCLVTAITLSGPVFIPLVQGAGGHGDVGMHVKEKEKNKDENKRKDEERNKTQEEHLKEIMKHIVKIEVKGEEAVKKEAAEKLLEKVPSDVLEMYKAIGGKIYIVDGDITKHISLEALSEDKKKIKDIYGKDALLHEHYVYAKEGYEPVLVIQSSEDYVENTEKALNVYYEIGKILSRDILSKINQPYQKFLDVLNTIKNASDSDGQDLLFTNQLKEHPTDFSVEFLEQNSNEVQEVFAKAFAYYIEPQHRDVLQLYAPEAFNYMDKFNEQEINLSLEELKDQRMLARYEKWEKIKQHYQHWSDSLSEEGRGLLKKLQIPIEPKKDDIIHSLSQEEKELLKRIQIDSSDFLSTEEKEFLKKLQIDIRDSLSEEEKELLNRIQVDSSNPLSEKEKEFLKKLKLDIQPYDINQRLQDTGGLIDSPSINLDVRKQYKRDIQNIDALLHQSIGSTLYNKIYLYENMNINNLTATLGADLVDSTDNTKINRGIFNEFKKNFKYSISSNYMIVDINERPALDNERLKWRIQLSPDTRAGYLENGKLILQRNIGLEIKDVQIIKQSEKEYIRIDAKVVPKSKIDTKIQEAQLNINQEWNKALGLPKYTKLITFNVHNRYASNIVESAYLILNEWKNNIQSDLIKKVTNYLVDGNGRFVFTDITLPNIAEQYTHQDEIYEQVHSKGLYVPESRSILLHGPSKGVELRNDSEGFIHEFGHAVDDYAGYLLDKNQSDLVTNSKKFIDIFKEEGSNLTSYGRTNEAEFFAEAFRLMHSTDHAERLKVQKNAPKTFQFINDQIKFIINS
The nature of assay [17]: Nile Red efflux blockade in pump-expressing yeast – validation compound set, multiplex, phenotypic, pilot screen (AID 588506;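 active = efflux inhibition above 0.42, the validation set average plus 4 SD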;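 note: Nile Red retained in cells so higher fluorescence means more efflux inhibition; 0 = negative control wells and 1 = enniatin B 25 µM full block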). Conditions: S. cerevisiae pump-expressing triplex, Nile Red efflux flow cytometry; at 10 µM; stronger effect = higher value.
The target in assay [18] is ATP-binding cassette sub-family B member 6 (Homo sapiens) (UniProt Q9NP58). Briefly: blockers of ABCB6-driven porphyrin uptake – K562-ABCB6 cells, flow cytometry, validation set, pilot screen (AID 588550;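 active = inhibition above the screen-wide mean plus 3 SD, about 51%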;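 note: 0% = DMSO wells and 100% = benzethonium chloride 70 µM positive control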). Conditions: K562-ABCB6 porphyrin accumulation, 1 h, at 10 µM, stronger effect = higher value.
Sequence of ATP-binding cassette sub-family B member 6 (Homo sapiens) (Q9NP58 whole entry, looked up): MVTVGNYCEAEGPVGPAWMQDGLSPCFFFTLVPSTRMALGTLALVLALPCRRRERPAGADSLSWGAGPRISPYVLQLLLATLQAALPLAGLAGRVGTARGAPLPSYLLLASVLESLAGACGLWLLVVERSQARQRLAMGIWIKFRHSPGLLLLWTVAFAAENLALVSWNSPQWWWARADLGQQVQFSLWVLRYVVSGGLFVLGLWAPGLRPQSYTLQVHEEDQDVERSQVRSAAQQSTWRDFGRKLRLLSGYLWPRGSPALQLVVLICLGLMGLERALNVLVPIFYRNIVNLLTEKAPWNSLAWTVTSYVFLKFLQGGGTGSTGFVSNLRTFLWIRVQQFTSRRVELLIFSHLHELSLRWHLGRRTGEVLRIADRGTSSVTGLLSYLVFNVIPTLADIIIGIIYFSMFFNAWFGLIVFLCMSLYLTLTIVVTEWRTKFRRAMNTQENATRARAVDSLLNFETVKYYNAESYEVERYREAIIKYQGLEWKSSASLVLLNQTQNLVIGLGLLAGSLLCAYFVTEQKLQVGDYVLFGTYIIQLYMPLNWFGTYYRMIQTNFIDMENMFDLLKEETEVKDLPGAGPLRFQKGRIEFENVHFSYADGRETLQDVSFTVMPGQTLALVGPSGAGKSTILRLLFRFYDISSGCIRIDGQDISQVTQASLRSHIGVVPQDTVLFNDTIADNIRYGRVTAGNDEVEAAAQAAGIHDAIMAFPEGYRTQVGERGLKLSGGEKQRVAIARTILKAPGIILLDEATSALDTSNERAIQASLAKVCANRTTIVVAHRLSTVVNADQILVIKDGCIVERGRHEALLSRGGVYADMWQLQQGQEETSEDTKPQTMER
A short description of assay [19]: AML differentiation inducers, ER-HoxA9 marrow cells – cell-based, GFP/MAC1 double positive, flow cytometry, validation set, primary screen (AID 588685;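 active = differentiation response of at least 50%, scaled between solvent and reference control, from cells with both markers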;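 note: compound exposure lasts four days before antibody staining and flow analysis; 0% = DMSO wells and 100% = 5 µM fulvestrant positive control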). The settings on record: stronger effect = higher value.

Sequence of Botulinum neurotoxin type A (Clostridium botulinum) (P0DPI0 whole entry, looked up): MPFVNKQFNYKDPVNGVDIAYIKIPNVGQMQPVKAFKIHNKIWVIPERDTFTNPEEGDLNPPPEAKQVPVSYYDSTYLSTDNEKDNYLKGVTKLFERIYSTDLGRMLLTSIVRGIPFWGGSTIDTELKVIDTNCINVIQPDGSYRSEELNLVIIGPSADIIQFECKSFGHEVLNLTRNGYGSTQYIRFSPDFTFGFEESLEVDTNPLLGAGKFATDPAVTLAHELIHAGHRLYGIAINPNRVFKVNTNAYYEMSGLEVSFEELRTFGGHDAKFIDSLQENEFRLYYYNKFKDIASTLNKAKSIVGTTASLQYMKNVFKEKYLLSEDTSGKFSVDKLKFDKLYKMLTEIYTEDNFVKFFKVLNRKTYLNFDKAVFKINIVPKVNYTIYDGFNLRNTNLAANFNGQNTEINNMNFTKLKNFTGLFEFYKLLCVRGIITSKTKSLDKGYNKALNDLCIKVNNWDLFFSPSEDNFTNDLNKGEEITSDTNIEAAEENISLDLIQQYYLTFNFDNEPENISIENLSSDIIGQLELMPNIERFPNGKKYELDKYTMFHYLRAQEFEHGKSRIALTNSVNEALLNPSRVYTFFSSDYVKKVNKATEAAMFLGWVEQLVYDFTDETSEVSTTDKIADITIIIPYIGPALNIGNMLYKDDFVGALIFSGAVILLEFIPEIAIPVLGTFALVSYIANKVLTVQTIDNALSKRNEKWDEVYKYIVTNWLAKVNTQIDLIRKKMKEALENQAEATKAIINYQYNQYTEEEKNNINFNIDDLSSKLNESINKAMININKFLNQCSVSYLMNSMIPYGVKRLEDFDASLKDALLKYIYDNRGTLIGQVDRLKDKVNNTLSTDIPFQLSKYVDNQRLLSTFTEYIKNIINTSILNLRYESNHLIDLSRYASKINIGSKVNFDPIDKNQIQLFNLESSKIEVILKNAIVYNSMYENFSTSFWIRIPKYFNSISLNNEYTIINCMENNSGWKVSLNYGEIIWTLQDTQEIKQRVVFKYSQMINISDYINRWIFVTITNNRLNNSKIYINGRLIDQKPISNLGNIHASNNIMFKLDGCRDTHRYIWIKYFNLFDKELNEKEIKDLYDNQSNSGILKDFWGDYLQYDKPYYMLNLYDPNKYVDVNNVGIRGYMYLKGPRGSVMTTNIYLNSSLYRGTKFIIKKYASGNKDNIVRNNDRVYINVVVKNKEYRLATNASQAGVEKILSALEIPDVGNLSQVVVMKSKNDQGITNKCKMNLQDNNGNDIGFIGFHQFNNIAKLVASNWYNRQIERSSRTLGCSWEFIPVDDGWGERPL
Sequence of AP-2 complex subunit beta (Homo sapiens) (P63010 whole entry, looked up, one chain of several): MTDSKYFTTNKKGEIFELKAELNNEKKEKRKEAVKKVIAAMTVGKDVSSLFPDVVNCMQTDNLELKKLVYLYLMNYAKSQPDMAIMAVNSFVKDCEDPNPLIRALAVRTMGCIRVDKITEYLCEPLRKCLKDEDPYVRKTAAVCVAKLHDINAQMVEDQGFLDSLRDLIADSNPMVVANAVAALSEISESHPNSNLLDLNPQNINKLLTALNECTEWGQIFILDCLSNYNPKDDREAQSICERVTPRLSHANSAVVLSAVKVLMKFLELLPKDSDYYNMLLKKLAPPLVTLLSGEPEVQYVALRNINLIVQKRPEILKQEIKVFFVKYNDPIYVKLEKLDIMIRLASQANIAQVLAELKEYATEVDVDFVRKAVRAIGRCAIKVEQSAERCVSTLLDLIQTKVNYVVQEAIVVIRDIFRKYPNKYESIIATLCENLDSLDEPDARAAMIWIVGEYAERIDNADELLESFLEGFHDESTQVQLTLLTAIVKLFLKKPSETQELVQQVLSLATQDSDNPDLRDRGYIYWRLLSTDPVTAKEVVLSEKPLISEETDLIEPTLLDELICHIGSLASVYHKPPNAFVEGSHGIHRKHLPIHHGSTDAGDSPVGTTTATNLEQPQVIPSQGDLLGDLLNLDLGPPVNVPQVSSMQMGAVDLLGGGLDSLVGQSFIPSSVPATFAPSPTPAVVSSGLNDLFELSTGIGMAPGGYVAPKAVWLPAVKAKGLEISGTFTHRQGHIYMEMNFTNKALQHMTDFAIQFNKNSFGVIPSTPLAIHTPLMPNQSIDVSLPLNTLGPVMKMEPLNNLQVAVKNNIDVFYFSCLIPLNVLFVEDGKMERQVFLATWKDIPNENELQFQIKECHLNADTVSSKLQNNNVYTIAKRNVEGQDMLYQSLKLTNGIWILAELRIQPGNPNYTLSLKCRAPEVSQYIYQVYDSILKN

The inhibition is the change of the read-out against control, counted positive when it falls. Consider `CC12CN3CC(C)(CN(C1)C3c1cccs1)C2=O` (stereo not given), for which the percent of DMSO control GFP in assay [1] was 101% (inactive). Moreover, the values for the GFP response vs DMSO in [2] and in [4] were 99.3% (inactive) and 97.3% (inactive), respectively. Moreover, the percent response of DMSO control in [3] is 109% (inactive). For the same compound, in assay [5], the GFP response, % of DMSO was 107% (inactive). The double positive events in [6] came out at 63%. For the same compound, the vesicle binding response in assay [6] was 181% (inactive). Further, the inhibition in [7] was -9.79% (inactive); in assay [11], -2.92% (inactive); in assay [14], -2.3% (inactive); in [15] it was -0.1% (inactive); in assay [16], -4.2% (inactive); in assay [18] it was 6% (inactive). For the same compound, the superoxide response (% of plate) in [8] is 102% (inactive). Further, the aptamer binding inhibition in [9] was 4% (inactive). In addition, the values for the response in assay [10] and in assay [12] were -0.2% (inactive) and -1.09% (inactive), respectively. Moreover, the binding (% of control) in assay [13] is 99.3% (inactive). In addition, the efflux inhibition (fraction of control) in assay [17] is 0.05 (inactive). In addition, in assay [19], the differentiation response was -7.57% (inactive).
In the case of `Clc1ccc(C2NCCc3[nH]cnc32)cc1` (stereo not given), the percent of DMSO control GFP in [1] was 104% (inactive). Further, the values for the GFP response vs DMSO in [2] and in assay [4] were 98.3% (inactive) and 92% (inactive), respectively. Moreover, the percent response of DMSO control in assay [3] was 101% (inactive). Moreover, the GFP response, % of DMSO in [5] is 104% (inactive). For the same compound, in assay [6], the double positive events was found to be 60.8%. Further, in assay [6], the vesicle binding response was 244% (inactive). Further, the inhibition in assay [7] was -1.49% (inactive); in [11] it was -2.42% (inactive); in [14] it was 1.1% (inactive); in assay [15], 0.7% (inactive); in assay [16] it was -5.5% (inactive); in [18], 1% (inactive). The superoxide response (% of plate) in assay [8] is 94.4% (inactive). Moreover, in assay [9], the aptamer binding inhibition was -1% (inactive). Also, the figures for the response in [10] and in [12] were -11.3% (inactive) and 0.96% (inactive), respectively. Moreover, in assay [13], the binding (% of control) is 100% (inactive). For the same compound, the efflux inhibition (fraction of control) in [17] was -0.1 (inactive). Besides, the differentiation response in [19] was -5.62% (inactive).
On to `OCc1cnc[nH]1`, for which, in [1], the percent of DMSO control GFP is 103% (inactive). Besides, the GFP response vs DMSO in [2] was 109% (inactive); in [4], 101% (inactive). For the same compound, in assay [3], the percent response of DMSO control was 98.9% (inactive). The GFP response, % of DMSO in [5] is 99.4% (inactive). Further, the double positive events in assay [6] came out at 62.2%. In addition, the vesicle binding response in assay [6] was 4490% (inactive). In addition, the inhibition in assay [7] was 11% (inactive); in assay [11] it was 3.29% (inactive); in assay [14], 0.1% (inactive); in assay [15], -0.3% (inactive); in [16], 1.2% (inactive); in assay [18], -11% (inactive). Moreover, the superoxide response (% of plate) in [8] is 104% (inactive). The aptamer binding inhibition in [9] is 0% (inactive). The response in [10] is -1.18% (inactive); in assay [12], 1.03% (inactive). Besides, the binding (% of control) in assay [13] was 97.4% (inactive). The efflux inhibition (fraction of control) in assay [17] is -0.01 (inactive). The differentiation response in [19] is -10.5% (inactive).
On to `Cc1ccsc1C(=O)C1CCCN(Cc2cc3ccccc3o2)C1` (stereo not given), for which the percent of DMSO control GFP in [1] was 102% (inactive). In addition, the GFP response vs DMSO in assay [2] is 98.3% (inactive); in [4] it was 85.5% (inactive). Besides, in [3], the percent response of DMSO control is 114% (inactive). The GFP response, % of DMSO in assay [5] was 102% (inactive). For the same compound, the double positive events in assay [6] was 59.8%. Besides, the vesicle binding response in [6] is 51.3% (inactive). Also, the inhibition is 8.88% (inactive) in assay [7]; 5.6% (inactive) in assay [11]; 2.8% (inactive) in assay [14]; -0.7% (inactive) in assay [15]; -1% (inactive) in assay [16]; -3% (inactive) in assay [18]. Besides, in assay [8], the superoxide response (% of plate) was 97.5% (inactive). Also, the aptamer binding inhibition in [9] is 1% (inactive). Further, the response is -13% (inactive) in [10] and -0.26% (inactive) in assay [12]. Further, the binding (% of control) in assay [13] was 96.9% (inactive). Further, the efflux inhibition (fraction of control) in assay [17] is -0.2 (inactive). In addition, the differentiation response in assay [19] was -4.64% (inactive).

For the origin of these results see PubChem BioAssay.
